Screening results deposited in PubChem BioAssay by National Center for Advancing Translational Sciences (NCATS).
This is a sample that favours compounds with a hit; in the whole collection about 9.5% have one here.
NS1 inh: inhibitors of influenza NS1 protein function; Potency, µM (top dose mostly 46.1 µM); actives 0.4% (n = 270,000); note: actives are rising curves; nearly all actives have a fitted effect of over 50% in size
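Growth recovery, yeast-based: influenza A NS1 expressed in S. cerevisiae causes slow growth, and suppressors are detected by OD600. The parent strain without NS1 is used as positive control.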
SARS PLP yeast: inhibitors of SARS-CoV papain-like protease in yeast; S. cerevisiae expressing SARS-CoV PLpro, growth rescue; Potency, µM (top dose mostly 32.9 µM), usual class: activators; actives 0.19% (n = 330,000); AID 485353; note: nearly all actives have a fitted effect of over 55% in size
Pf growth 96h: inhibits malaria parasite growth, 96 h | P. falciparum luciferase reporter growth, 96 h | actives 6.9% (n = 320,000) | Potency, µM (titrated, usually from 28.7 µM), hits mostly inhibitors; active = well fitted inhibition curve with a large enough effect; inconclusive = small, poorly fitted or top-dose-only effect, or another doubt; inactive = no such curve, though single readings can be large or run the other way
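Delayed-death screen, second-generation endpoint: infected erythrocytes, 2% hematocrit, 0.05% parasitemia final; 96 hours at 37 C, 5% CO2; luciferase detection reagent; luminescence decrease equals reduced growth.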
Pf growth 48h: P. falciparum growth inhibition at 48 hours (one generation); actives 5.9% (n = 310,000); Potency, µM (top dose mostly 28.7 µM), hits mostly inhibitors; P. falciparum luciferase growth in erythrocytes, 48 h; active = well fitted inhibition curve with a large enough effect; inconclusive = small, poorly fitted or top-dose-only effect, or another doubt; inactive = no such curve, though single readings can be large or run the other way
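A one-generation exposure of luciferase-tagged malaria parasites in RPMI 1640/Albumax erythrocyte culture, 37 C and 5% CO2. Inhibition is inferred from decreased luminescence after adding detection reagent.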
RE007 growth inh: less growth of the S. pombe RE007 Vpr strain; S. pombe RE007 Vpr strain, BacTiter-Glo ATP luminescence, 24 h; Potency, µM (titrated, usually from 92.2 µM), hits mostly inhibitors; actives 0.21% (n = 360,000); AID 651644; active = well fitted falling curve with a large enough effect; inconclusive = small, poorly fitted or top-dose-only effect; inactive = no such curve, though single readings can be large or run the other way; note: nearly all actives have a fitted effect of over 50% in size
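Fission yeast RE007 carrying one integrated HIV-1 vpr copy, seeded at OD 0.01 in PMG+AL medium with 23 nL pinned compound. Grown 24 h at 30 degrees; viability read by BacTiter-Glo luminescence after 5 min.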
Large screens that a line does not name were inactive. Unless noted, calls come from the whole dose curve.

Cc1cc(C)c(NC(=O)CN2C(=O)NC3(CCc4ccccc43)C2=O)c(Cl)c1 (stereo unspecified)	none (no result: NS1 inh, Pf growth 96h, Pf growth 48h)
CCn1cc(C2=NOC(C(=O)O)C2)c(C)n1 (stereo unspecified)	Pf growth 96h 5.9µM
O=P(O)(O)C(O)(Cn1ccnc1)P(=O)(O)O	none (no result: NS1 inh, SARS PLP yeast, RE007 growth inh)
COc1ccc(C(=O)Nc2ccc(N3CCN(C(=O)c4cccs4)CC3)cc2)cc1Br	Pf growth 96h 9.3µM, Pf growth 48h inconclusive
CCN1C(=O)NC(=O)/C(=C\c2cn(CC(=O)N3CCCCC3C)c3ccccc23)C1=O (stereo unspecified)	Pf growth 96h 6.6µM
O=C(COC(=O)CNS(=O)(=O)/C=C/c1ccccc1)Nc1cc(S(=O)(=O)N2CCCCC2)ccc1Cl	none
Cc1cc2nc3c(nc2cc1C)C1(C(=O)N(C)C)CCC3(C)C1(C)C (stereo unspecified)	Pf growth 48h inconclusive (no result: Pf growth 96h)
COc1ccc(C(c2nnnn2Cc2cccs2)N2CCN(c3ccccc3F)CC2)cc1OC (stereo unspecified)	Pf growth 48h 2.33µM (no result: Pf growth 96h)
Cn1c(CCc2nc3ccccc3[nH]2)nnc1SCC#N	Pf growth 48h inconclusive
O=C(NN1CCOCC1)c1cccc2ccccc12	none
COc1cc(Br)c(/C=C/c2ccc3cccc(O)c3n2)cc1OC	Pf growth 96h 2.1µM, Pf growth 48h 2.6µM
CC(C)(O)C#CC#CCN1CCOCC1	Pf growth 96h 10µM
CN(C)S(=O)(=O)c1cccc(C(=O)Nc2ccccc2C(=O)NC2CC2)c1	none (no result: NS1 inh, Pf growth 96h, Pf growth 48h)
CCN1C(=O)C(CC(=O)Nc2ccccc2)S/C1=N\c1ccccn1 (stereo unspecified)	none (no result: NS1 inh)
COc1cc(SC)ccc1C(=O)N1CC(C)OC(C)C1 (stereo unspecified)	Pf growth 48h 1.65µM
CC(C)(C)c1cc(C#N)cc(Br)c1OP(=O)(Oc1c(Br)cc(C#N)cc1C(C)(C)C)c1ccccc1	none (no result: SARS PLP yeast, Pf growth 96h, Pf growth 48h, RE007 growth inh)
CC(=O)NC12CC3CC(C1)CC(C(=O)N1CCN(S(=O)(=O)c4cccc(F)c4)CC1)(C3)C2	Pf growth 48h inconclusive
CC1(C)CC(N2CCCC2)=CC(=[N+]2CCCC2)C1	Pf growth 96h 0.33µM, Pf growth 48h 1.5µM
Cc1ccccc1CSCCNC(=S)Nc1ccccc1	Pf growth 48h inconclusive
COCCCNC(=O)Cn1cc(/C=C(\C#N)C(=O)NC2CC2)c2ccccc21	Pf growth 96h inconclusive
OCCN1CCN(c2nc(NCc3ccco3)c3ccccc3n2)CC1	Pf growth 96h 9.3µM, Pf growth 48h inconclusive
CC(C)CCN1CCN(CC(c2ccccc2)c2ccccc2)CC1CCO (stereo unspecified)	Pf growth 96h inconclusive, Pf growth 48h 3.7µM
CC[C@H]1CN(C)[C@H]2Cc3c([nH]c4ccccc34)C(=O)C[C@H]1[C@H]2C(=O)OC	none (no result: SARS PLP yeast, Pf growth 96h, Pf growth 48h, RE007 growth inh)
CCOc1ccc(C(c2c(NC(=O)c3ccccc3)sc(C)c2C)N2CCN(C)CC2)cc1 (stereo unspecified)	Pf growth 96h 12µM, Pf growth 48h inconclusive
C[C@H](c1ccccc1)N1C[C@H](COCc2ccccc2)Oc2cc(N3CCC[C@H]3C(N)=O)ccc2S1(=O)=O	none (no result: NS1 inh, SARS PLP yeast, Pf growth 96h, Pf growth 48h)
O=C(/C=C/c1ccccc1Cl)NCCc1ccc(F)cc1	Pf growth 96h inconclusive, Pf growth 48h 4.7µM
O=C1CSC(c2cccs2)N1c1ccccc1 (stereo unspecified)	Pf growth 96h 7.4µM
COc1ccc(-n2c(SCC(=O)Nc3ccc(Br)cc3)nc(O)cc2=O)cc1	Pf growth 48h inconclusive
COc1cc(/C=C2\C(=N)N3N=C(S(C)(=O)=O)SC3=NC2=O)ccc1OC(=O)c1cccs1	Pf growth 48h inconclusive
CCOc1ccc(C(C)NC(=S)NCc2ccc(F)cc2)cc1 (stereo unspecified)	SARS PLP yeast inconclusive, Pf growth 48h inconclusive
CCCCC(c1nnnn1CC1CCCO1)N1CCN(Cc2ccccc2)CC1 (stereo unspecified)	Pf growth 96h inconclusive, Pf growth 48h inconclusive
CCCNC(=O)Cn1cnc2sc(C(=O)N3CCN(CCC)CC3)c(C)c2c1=O	Pf growth 96h 0.37µM
CCOC(=O)C1(CC2CC2)CCN(C(=O)c2cc(C)nc3ccc(CC)cc23)CC1	Pf growth 96h 2.1µM, Pf growth 48h inconclusive
C/C(=N/S(=O)(=O)c1ccc(Cl)c(Cl)c1)OCC(C)(C)C	none (no result: SARS PLP yeast, Pf growth 96h, Pf growth 48h, RE007 growth inh)
COc1cccc(CNc2ccc(F)c(Cl)c2)c1OC	Pf growth 96h 10.4µM (no result: Pf growth 48h)
COc1ccc(N(CC(=O)Nc2ccc(F)c(Cl)c2)S(=O)(=O)c2c(C)noc2C)cc1	Pf growth 96h inconclusive, Pf growth 48h inconclusive
O=C1CSC(c2ccc([N+](=O)[O-])cc2)N1C1CCCCC1 (stereo unspecified)	Pf growth 96h 0.47µM (no result: NS1 inh)
CC1(CCC(=O)N2CCCC(N3CCN(c4cccc(C(F)(F)F)c4)CC3)C2)CC1 (stereo unspecified)	Pf growth 96h inconclusive
CC(=O)Nc1ccc(-c2csc(-c3cccnc3)n2)cc1	none
Cc1ccc(CNC(=O)c2ccc(N3CCC4(CC3)CC(c3cccc(Br)c3)=NO4)c(NC(=O)c3c(Cl)cccc3Cl)c2)cc1	Pf growth 96h 9.3µM, Pf growth 48h 5.9µM (no result: NS1 inh)
COc1cccc(CN2C(=O)C3(C(C#N)=C(N)OC4=C3C(=O)CCC4)c3ccccc32)c1 (stereo unspecified)	Pf growth 48h 4.15µM
C#CCOCCOCCOCCNc1nc(N2CCN(C(=O)CCCCCCCCCCNC(=O)[C@H](CCCCN)n3cc(CCCC(=O)O)nn3)CC2)nc(N2CCN(C(=O)CCCCCCCCCCNC(=O)[C@H](CCCCN)n3cc(CCCC(=O)O)nn3)CC2)n1	Pf growth 96h inconclusive, Pf growth 48h inconclusive (no result: NS1 inh)
COc1cccc(C(=O)Cn2c(=O)n(CC3CCCO3)c(=O)c3ccccc32)c1 (stereo unspecified)	Pf growth 96h 11.7µM (no result: Pf growth 48h)
CC1CCc2c(C(=O)NCC3CCCO3)csc2C1 (stereo unspecified)	none
COC(=O)C1=C(C)N(Cc2ccc(OC)c(OC)c2)C(=O)C1	Pf growth 96h inconclusive, Pf growth 48h 13µM
COc1cc([N+](=O)[O-])cc(/C=N/NC(=O)Cn2cncn2)c1O	none
CN(c1ccccc1)S(=O)(=O)c1ccc(C(=O)Nc2ncccc2O)cc1	Pf growth 96h 9.28µM, Pf growth 48h 6.57µM (no result: NS1 inh)
CC(C)(C)n1nnnc1C(c1cccs1)N(Cc1cccnc1)Cc1ccco1 (stereo unspecified)	Pf growth 96h 7.38µM, Pf growth 48h 10.4µM
O=C1CC(N2CCN(c3ccccc3Cl)CC2)C(=O)N1c1cccc(F)c1 (stereo unspecified)	Pf growth 96h inconclusive, RE007 growth inh 35µM
COc1ccc(NC(=O)CS(=O)CC(=O)Nc2cccnc2)cc1 (stereo unspecified)	none
CC(=O)c1ccc(N2CCN(S(=O)(=O)c3cc4[nH]c(=O)c(=O)[nH]c4cc3C)CC2)cc1	Pf growth 48h 2.33µM (no result: SARS PLP yeast)
c1cc(CNC23CC4CC(CC(C4)C2)C3)ccn1	Pf growth 96h 1.85µM
COCCNc1nc(Nc2ccc(C(=O)OC)cc2)c2sccc2n1	none (no result: NS1 inh, SARS PLP yeast, Pf growth 96h, Pf growth 48h)
CN1CCN(c2ccc(S(=O)(=O)N3CCCCC3)cc2NC(=O)/C=C/c2ccc(Cl)c([N+](=O)[O-])c2)CC1	Pf growth 96h 5.9µM, Pf growth 48h 2.9µM (no result: NS1 inh)
CCOC(=O)c1c(-c2ccccc2)oc2ccc(O)c(CN3CCCC3)c12	Pf growth 96h 1µM, Pf growth 48h 1.9µM
